# Reference: ChEMBL document CHEMBL3988442, “University of Dundee, Small-Polar-MMV Screening Library” (2021)
# The campaign covered roughly 69,000 compounds. About 1,000 (1.4%) showed an effect of 50% or more. This excerpt belongs to a sample that is enriched for strong results.
# System: Leishmania donovani
# Experiment: Leishmania intramacrophage assay
# Type: functional, organism-based
# Parameters: scale not given: in the data most compounds retested in dose-response had high values
structure (smiles),measurement,setting,value
CCC1CCC(N(Cc2cc(=O)n(C)c(=O)n2C)C2CC2)CC1 (configuration not stated),Percent Effect,"30.3 µM, […]",27.04%
CC1(C)CN(CC(F)(F)F)CCN1CC(N)=O,Percent Effect,"30.3 µM, […]",13.64%
Cc1ccc(OCCn2cnc3oc(C)c(C(=O)O)c3c2=O)cc1,Percent Effect,"30.3 µM, […]",-9.017%
CCCc1noc(C(C)N2CCN(CCn3ccccc3=O)CC2)n1 (configuration not stated),Percent Effect,"30.3 µM, […]",52.92%
Cc1noc(C(C)N2CCN(CCn3ccccc3=O)CC2)n1 (configuration not stated),Percent Effect,"30.3 µM, […]",29.89%
CC(c1nc(C2CC2)no1)N1CCN(CCn2ccccc2=O)CC1 (configuration not stated),Percent Effect,"30.3 µM, […]",21.89%
Cc1nc2ccc(S(=O)(=O)Nc3c(C)nn(CC(=O)O)c3C)cc2s1,Percent Effect,"30.3 µM, […]",-9.195%
CCOC[C@@H]1CC[C@H]2[C@H](CCN2S(=O)(=O)c2ccc(F)cc2)O1,Percent Effect,"30.3 µM, […]",19.83%
CCCC(NC(=O)c1cc(C)n(C2CC2)c1C)c1nnn[nH]1 (configuration not stated),Percent Effect,"30 µM, 30.03 µM",2.645%
CCOc1c(Cl)cc(Cl)cc1CNCCCn1ccnc1,Percent Effect,"30.3 µM, […]",67.73%
CCn1nnc(NCc2cc(Cl)cc(Cl)c2OC)n1,Percent Effect,"30.3 µM, […]",-5.532%
CCOc1c(CNCCCn2ccnc2)cc(Cl)cc1OC.Cl.Cl,Percent Effect,"30.3 µM, […]",35.73%
COc1ccc(Cl)cc1CNCCCn1ccnc1,Percent Effect,"30.3 µM, […]",3.119%
CCOc1ccc(Cl)cc1CNCCCn1ccnc1,Percent Effect,"30 µM, 30.03 µM",1.663%
Cc1cc(F)ccc1CN1CCC(O)(CN2CCCCC2)C1 (configuration not stated),Percent Effect,"30 µM, 30.03 µM",37.89%
COc1ccc(CN2CCC(O)(CN3CCCCC3)C2)c(C)c1 (configuration not stated),Percent Effect,"30.3 µM, […]",67.74%
Cc1cc(F)ccc1CN1CCCC(O)(CN2CCCC2)C1 (configuration not stated),Percent Effect,"30.3 µM, […]",37.99%
CCOc1ccc(C(=O)CCC(=O)N(C)Cc2nc(C)c[nH]2)cc1C,Percent Effect,"30.3 µM, […]",-49.88%
CCN(C)C[C@H]1CC[C@@H](Cc2ccc3c(cnn3C)c2)O1,Percent Effect,"30.3 µM, […]",-0.9976%
COc1ccc(C[C@@H]2CC[C@H](CN(C)C3CCN(C)CC3)O2)cc1,Percent Effect,"30.3 µM, […]",8.587%
CN1CCC(N(C)C[C@H]2CC[C@@H](Cc3cccc(O)c3)O2)CC1,Percent Effect,"30.3 µM, […]",81.26%
CN1CCC(N(C)C[C@H]2CC[C@@H](Cc3ccc4occc4c3)O2)CC1,Percent Effect,"30.3 µM, […]",87.95%
CN1CCC(N(C)C[C@H]2CC[C@@H](Cc3cccc(CO)c3)O2)CC1,Percent Effect,"30.3 µM, […]",11.6%
CN1CCC(N(C)C[C@H]2CC[C@@H](Cc3ccc4c(cnn4C)c3)O2)CC1,Percent Effect,"30.3 µM, […]",38.58%
Cc1ccnn1CCC(=O)N1CCCC1c1cc2cccnc2[nH]1.Cl (configuration not stated),Percent Effect,"30.3 µM, […]",-28.4%
COCCNC(=O)N1CCCCC1CNC(=O)Nc1ccccc1 (configuration not stated),Percent Effect,"30.3 µM, […]",-22.22%
Cc1nc(CNC(=O)N(CCCO)C2CCc3ccccc32)oc1C (configuration not stated),Percent Effect,"30.3 µM, […]",21.1%
CC(C)c1cc(C(=O)N2CC[C@@H](c3ccc4c(c3)OCO4)[C@H](O)C2)[nH]n1,Percent Effect,"30.3 µM, […]",26.43%
CCOCC1CN(Cc2cnn(C)c2)Cc2nn(C)cc21.O=C(O)C(F)(F)F (configuration not stated),Percent Effect,"30 µM, 30.03 µM",-19.77%
Cc1nn(Cn2ccc(C(=O)N3CCCC(C)C3)n2)c(C)c1Cl (configuration not stated),Percent Effect,"30.3 µM, […]",24.98%
Cc1nn(Cn2ccc(C(=O)N3CCCC3)n2)c(C)c1Cl,Percent Effect,"30.3 µM, […]",14.44%
Cc1nn(Cn2ccc(C(=O)N3CCC(C)CC3)n2)c(C)c1Cl,Percent Effect,"30.3 µM, […]",52.68%
Cc1cc(C(=O)NCc2cccnc2N2CCCC(O)C2)[nH]n1 (configuration not stated),Percent Effect,"30.3 µM, […]",14.66%
CN(Cc1ccc(Br)c2cccnc12)S(C)(=O)=O,Percent Effect,"30.3 µM, […]",20.74%
O=C(NCCc1cccs1)NCC(O)c1cccc(F)c1 (configuration not stated),Percent Effect,30 µM,0.0374%
Cc1nc(Cn2c3c(ccc2=O)CC(N)CC3)cs1 (configuration not stated),Percent Effect,"30.3 µM, […]",24.76%
Cc1nc(Cn2c3c(ccc2=O)CC(NC(N)=O)CC3)cs1 (configuration not stated),Percent Effect,"30.3 µM, […]",52.43%
CCCC(=O)NC1CCc2c(ccc(=O)n2Cc2csc(C)n2)C1.O=C(O)C(F)(F)F (configuration not stated),Percent Effect,"30.3 µM, […]",38.16%
CCN1CC2(CC1=O)CN(Cc1ccncc1)CCN(C(=O)C(C)C)C2.O=C(O)C(F)(F)F.O=C(O)C(F)(F)F (configuration not stated),Percent Effect,"30.3 µM, […]",17.44%
O=C(C[C@@H]1COC[C@H]2CN(C3CCCC3)C[C@@H]12)N1CCCCO1.O=C(O)C(F)(F)F,Percent Effect,"30.3 µM, […]",0.3497%
Cc1c[nH]c(CN(C)C(C(=O)O)c2c(F)cccc2OC(C)C)n1 (configuration not stated),Percent Effect,"30.3 µM, […]",12.35%
CC(O)CN1CCC(CNCc2cccc(Cl)c2)CC1 (configuration not stated),Percent Effect,"30.3 µM, […]",14.58%
CC(O)CN1CCC(CNCc2ccccc2C(F)(F)F)CC1 (configuration not stated),Percent Effect,30 µM,19.95%
CC(O)CN1CCC(CNCc2cccc(OC(C)C)c2)CC1 (configuration not stated),Percent Effect,"30 µM, 30.03 µM",57.47%
CC(O)CN1CCC(CNCc2cccc(OC(F)(F)F)c2)CC1 (configuration not stated),Percent Effect,30 µM,66.17%
CC(O)CN1CCC(CNCc2ccc(C#N)cc2)CC1 (configuration not stated),Percent Effect,"30.3 µM, […]",-9.359%
CC(O)CN1CCC(CNCc2cccc(C(=O)N(C)C)c2)CC1 (configuration not stated),Percent Effect,"30.3 µM, […]",15.32%
CC(O)CN1CCC(CNCc2ccc(OC(F)(F)F)cc2)CC1 (configuration not stated),Percent Effect,30 µM,89.6%
CC(O)CN1CCC(CNCc2ccccc2OC(F)(F)F)CC1 (configuration not stated),Percent Effect,"30 µM, 30.03 µM",31.23%
CC(O)CN1CCC(CNCc2cccc(C(N)=O)c2)CC1 (configuration not stated),Percent Effect,"30 µM, 30.03 µM",24.83%
CC(O)CN1CCC(CNCc2cccc(Br)c2)CC1 (configuration not stated),Percent Effect,"30 µM, 30.03 µM",61.22%
CC(O)CN1CCC(CNCc2ccc(S(C)(=O)=O)cc2)CC1 (configuration not stated),Percent Effect,"30 µM, 30.03 µM",29.6%
